In PubChem BioAssay (NCATS):
Inconclusive results are not listed. Unless noted, calls come from the whole dose curve; as a rule, active = well fitted curve in either direction with a large enough effect (not every such curve was filed as active); inconclusive = small, poorly fitted or top-dose-only effect, or another doubt; inactive = flat fitted curve, though single readings scatter.

Legend:
[1] = AP1 Signaling Pathway (AID 357); conditions: ME-180 AP-1-bla reporter, EGF-induced, beta-lactamase ratio, 5 h; at 17.2 µM (top of the series) unless noted;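 note: ME-180 reporter cells stimulated with EGF at its EC50 level; % is set by controls: 0 for no effect and ±100 for the full control effect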
Outline: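 In this screen, ME-180 cells in Opti-MEM with 0.5% dialyzed FBS received EC50 EGF and compound titrations for 5 h. AP-1 reporter beta-lactamase was detected via CCF4 ratio, giving AC50 for positive and negative modulators.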

[2] = NFAT Signaling Pathway (AID 444); conditions: Jurkat NFAT-bla M1, carbachol, beta-lactamase ratio, 5 h; at 17.2 µM (top of the series) unless noted;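 note: carbachol stimulus at about its EC50 of 1 µM final; % is set by controls: 0 for no effect and ±100 for the full control effect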
Outline: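 Read-out: CCF4 FRET ratio (460 nm/530 nm) after 1 h RT dye loading, used for %activity and AC50 from titration series. Cells: Jurkat NFAT-β-lactamase/M1 line, treated with compound plus 1 uM carbachol for 5 h, 37 °C.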

[3] = Stat Signaling Pathway (AID 446); conditions: ME-180 (cervical carcinoma) SIE beta-lactamase reporter, IL-6 stimulated, 5 h; at 17.2 µM (top of the series) unless noted;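 note: ME-180 cervical cancer cells given 40 pM IL-6 alongside compound; SIE-controlled beta-lactamase reporter measured as 460/530 nm FRET emission ratio; % is set by controls: 0 for no effect and ±100 for the full control effect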
Outline: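 Overnight-plated ME-180 cells bearing a STAT Inducible Element beta-lactamase reporter; 5 h co-exposure to compound and 40 pM IL-6; values normalized to 300 pM IL-6 and 125 nM JAK inhibitor controls.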

[4] = target: Glucocorticoid receptor (Homo sapiens) (UniProt P04150); assay: GR-GFP Redistribution (AID 450;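 active = compounds whose dose series gives a full or clear partial fitted curve of increased nuclear translocation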; note: potency is the fitted concentration of half-maximal effect)
Sequence of Glucocorticoid receptor (Homo sapiens) (P04150 whole entry, looked up): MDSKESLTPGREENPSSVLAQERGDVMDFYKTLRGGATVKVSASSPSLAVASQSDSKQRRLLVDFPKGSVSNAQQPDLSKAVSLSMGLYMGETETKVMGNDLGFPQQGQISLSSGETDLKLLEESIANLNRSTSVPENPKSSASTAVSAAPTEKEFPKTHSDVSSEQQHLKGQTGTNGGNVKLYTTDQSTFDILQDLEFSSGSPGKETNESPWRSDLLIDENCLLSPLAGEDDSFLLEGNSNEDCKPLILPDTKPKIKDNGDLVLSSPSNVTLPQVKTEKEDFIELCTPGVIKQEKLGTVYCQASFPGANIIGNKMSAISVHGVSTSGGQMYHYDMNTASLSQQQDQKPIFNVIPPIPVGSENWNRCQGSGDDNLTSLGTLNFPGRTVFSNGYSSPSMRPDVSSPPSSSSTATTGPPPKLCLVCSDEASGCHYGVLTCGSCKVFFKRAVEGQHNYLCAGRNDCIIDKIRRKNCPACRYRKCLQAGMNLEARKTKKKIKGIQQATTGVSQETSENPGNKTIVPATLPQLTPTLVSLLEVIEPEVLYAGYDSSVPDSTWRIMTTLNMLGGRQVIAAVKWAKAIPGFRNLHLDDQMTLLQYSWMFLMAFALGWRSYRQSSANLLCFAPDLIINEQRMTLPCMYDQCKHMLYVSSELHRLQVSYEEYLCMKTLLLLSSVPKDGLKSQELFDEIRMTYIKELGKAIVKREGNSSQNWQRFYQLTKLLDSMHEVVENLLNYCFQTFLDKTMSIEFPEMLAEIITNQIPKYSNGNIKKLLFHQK

Cc1c(C(Nc2ccccn2)c2ccccc2)c(=O)n(-c2ccccc2)n1C (stereo not drawn)
inactive: activity change, negative = inhibition [1] -3.17% | activity change, negative = inhibition [2] 2.74% | activity, negative = inhibition [3] 8.77% | Potency [4] > 20.6 µM

CCNc1nc(NC(C)C)nc(N(C#N)C(C)C(=O)N(C)C)n1 (stereo not drawn)
inactive: activity change, negative = inhibition [1] -3.35% | activity change, negative = inhibition [2] 0.731% | activity, negative = inhibition [3] 0.0609% | Potency [4] > 20.6 µM

CN(C)C(CN1C(=O)C2CC=CCC2C1=O)c1cn(C)c2ccccc12 (stereo not drawn)
inactive: activity change, negative = inhibition [1] 10.2% | activity change, negative = inhibition [2] 4.1% | activity, negative = inhibition [3] -3.79% | Potency [4] > 20.6 µM

Cc1csc(SCCn2c(Br)nc3c2c(=O)[nH]c(=O)n3C)n1
inactive: activity change, negative = inhibition [1] 1.52% | activity change, negative = inhibition [2] 4.32% | activity, negative = inhibition [3] 1.99% | Potency [4] > 20.6 µM

Cc1cc(=O)n2[nH]cnc2n1
inactive: activity change, negative = inhibition [1] 14.3% | activity change, negative = inhibition [2] 10.4% | activity, negative = inhibition [3] 13.7% | Potency [4] > 20.6 µM

O=C(c1cncc(Br)c1)N1CCCc2ccccc21
inactive: activity change, negative = inhibition [1] 2.83% | activity change, negative = inhibition [2] -6.51% | activity, negative = inhibition [3] -1.14% | Potency [4] > 20.6 µM

CN(C)CC(O)COc1ccc(C(C)(C)c2ccc(OCC(O)CN(C)C)cc2)cc1 (stereo not drawn)
inactive: activity change, negative = inhibition [1] -0.00757% | activity change, negative = inhibition [2] 1.57% | activity, negative = inhibition [3] -4.4% | Potency [4] > 20.6 µM

CNC(=O)c1ncnnc1N(C)C(=O)NCc1ccccc1
inactive: activity change, negative = inhibition [1] -4.45% | activity change, negative = inhibition [2] 4.03% | activity, negative = inhibition [3] 0.797% | Potency [4] > 20.6 µM

CC/C(C)=C1\SC(N2CCN(C(C)=O)CC2)=NC1=O
inactive: activity change, negative = inhibition [1] 2% | activity change, negative = inhibition [2] 5.99% | activity, negative = inhibition [3] 8.03% | Potency [4] > 20.6 µM

CCCCc1[nH]c(=O)c(C#N)c2c1CSC(C)(C)C2
inactive: activity change, negative = inhibition [1] 15.5% | activity change, negative = inhibition [2] -2.98% | activity, negative = inhibition [3] 3.1% | Potency [4] > 20.6 µM

COCCCn1c(C)nc2c(c1=O)c1nc3ccccc3nc1n2CCc1ccccc1
inactive: activity change, negative = inhibition [1] -6.69% | activity change, negative = inhibition [2] -1.98% | activity, negative = inhibition [3] -10% | Potency [4] > 20.6 µM

CCOc1ccc(C2C(C(=O)c3ccc(C)o3)=C(O)C(=O)N2CCN2CCOCC2)cc1OC (stereo not drawn)
inactive: activity change, negative = inhibition [1] 0.475% | activity change, negative = inhibition [2] 4.63% | activity, negative = inhibition [3] 0.944% | Potency [4] > 20.6 µM

Cc1nnc2n(-c3ccccc3)c(=O)c3c4c(sc3n12)COC(C(C)C)C4 (stereo not drawn)
inactive: activity change, negative = inhibition [1] -3.43% | activity change, negative = inhibition [2] -28.2% | activity, negative = inhibition [3] 4.52% | Potency [4] > 20.6 µM

CCCCc1nc(NCCN2CCOCC2)c(C#N)c2c1COC(C)(C)C2
inactive: activity change, negative = inhibition [1] -15.7% | activity change, negative = inhibition [2] 13.3% | activity, negative = inhibition [3] 1.05% | Potency [4] > 20.6 µM

CC1(C)CC(=O)C(C=NCCN2CCN(C(=O)C34CC5CC(CC(C5)C3)C4)CC2)=C(O)C1
inactive: activity change, negative = inhibition [1] -9.89% | activity change, negative = inhibition [2] 9.88% | activity, negative = inhibition [3] 7.24% | Potency [4] > 20.6 µM

Cc1ccc(/C=c2\sc3n(c2=O)CN(c2ccc(Br)cc2)CN=3)o1
inactive: activity change, negative = inhibition [1] 25.9% | activity change, negative = inhibition [2] -11.3% | activity, negative = inhibition [3] 0.614% | Potency [4] > 20.6 µM

C/C(NC(=O)c1ccccc1F)=C1\C(=O)C[C@@H]2[C@H]1C2(C)C
inactive: activity change, negative = inhibition [1] -12.1% | activity change, negative = inhibition [2] -24.9% | activity, negative = inhibition [3] -6.06% | Potency [4] > 20.6 µM

O=C(Cc1cscn1)c1ccc(O)cc1O
inactive: activity change, negative = inhibition [1] 4.71% | activity change, negative = inhibition [2] 4.07% | activity, negative = inhibition [3] 12.7% | Potency [4] > 20.6 µM

CC(=O)Oc1ccc2c(C)cc(=O)[nH]c2c1
inactive: activity change, negative = inhibition [1] 8.38% | activity change, negative = inhibition [2] -13.4% | activity, negative = inhibition [3] -3.86% | Potency [4] > 20.6 µM

N#Cc1nc(-c2cccs2)oc1NCCN1CCOCC1
inactive: activity change, negative = inhibition [1] -3.9% | activity change, negative = inhibition [2] -7.03% | activity, negative = inhibition [3] 5.17% | Potency [4] > 20.6 µM

COC(=O)c1sc(NC(=O)C(C)C)c(C(=O)OC)c1C
inactive: activity change, negative = inhibition [1] -5.18% | activity change, negative = inhibition [2] -9.07% | activity, negative = inhibition [3] 1.94% | Potency [4] > 20.6 µM

COc1ccc(C2N3CC4(C)CN2CC(C)(C3)C4O)cc1OC (stereo not drawn)
inactive: activity change, negative = inhibition [1] 9.87% | activity change, negative = inhibition [2] -5.44% | activity, negative = inhibition [3] 15.4% | Potency [4] > 20.6 µM

O=C(OCC#CCSc1nnc(-c2ccccc2)o1)c1cccs1
inactive: activity change, negative = inhibition [1] -3.3% | activity change, negative = inhibition [2] -29.9% | activity, negative = inhibition [3] -1.99% | Potency [4] > 20.6 µM

COc1cc(C)nc(Nc2nc(C)c(C(C)=O)s2)n1
inactive: activity change, negative = inhibition [1] 12.9% | activity change, negative = inhibition [2] -2.73% | activity, negative = inhibition [3] 4.9% | Potency [4] > 20.6 µM

CCOC(=O)NC(Nc1sc2c(c1C(N)=O)CCCC2)(C(=O)OCC)C(F)(F)F (stereo not drawn)
inactive: activity change, negative = inhibition [1] -6.03% | activity change, negative = inhibition [2] -0.536% | activity, negative = inhibition [3] -7.59% | Potency [4] > 20.6 µM

CC(C)Cc1nc2n[nH]c(N)c2c2c1CCC2
inactive: activity change, negative = inhibition [1] 2.89% | activity change, negative = inhibition [2] 28.5% | activity, negative = inhibition [3] -5.62% | Potency [4] > 20.6 µM

Cc1cc(=O)oc2c(CN3CCN(C)CC3)c(O)c(Cl)cc12
inactive: activity change, negative = inhibition [1] 16.9% | activity change, negative = inhibition [2] 25% | activity, negative = inhibition [3] 9.62% | Potency [4] > 20.6 µM

O=C(O)CC(C(=O)OCC1CCCO1)N1CCOCC1 (stereo not drawn)
inactive: activity change, negative = inhibition [1] 9.13% | activity change, negative = inhibition [2] -2.84% | activity, negative = inhibition [3] -0.575% | Potency [4] > 20.6 µM

CCN(CC)CCN1C(=O)C(=O)/C(=C(/O)c2ccc(F)cc2)C1c1ccncc1 (stereo not drawn)
inactive: activity change, negative = inhibition [1] -7.07% | activity change, negative = inhibition [2] 17.1% | activity, negative = inhibition [3] 1.89% | Potency [4] > 20.6 µM

Cc1ccccc1N1C(=O)C2ON(c3ccccc3)C(c3cccnc3)C2C1=O (stereo not drawn)
inactive: activity change, negative = inhibition [1] -2.7% | activity change, negative = inhibition [2] -0.971% | activity, negative = inhibition [3] -4.14% | Potency [4] > 20.6 µM

Cn1cc(Cl)nc1C(O)c1ccccc1 (stereo not drawn)
inactive: activity change, negative = inhibition [1] 2.37% | activity change, negative = inhibition [2] -2.26% | activity, negative = inhibition [3] 6.92% | Potency [4] > 20.6 µM

C=CCn1c(-c2ccc(OC)c(OC)c2)n[nH]c1=S
inactive: activity change, negative = inhibition [1] 1.93% | activity change, negative = inhibition [2] 9.3% | activity, negative = inhibition [3] -10.7% | Potency [4] > 20.6 µM

S=c1nc(-c2ccccc2)[nH]n1-c1ccccc1
inactive: activity change, negative = inhibition [1] 21.6% | activity change, negative = inhibition [2] 5.29% | activity, negative = inhibition [3] -1.15% | Potency [4] > 20.6 µM

Cc1ccc(N2C(=O)CC(Cn3nc(C)cc3C)C2=O)cc1 (stereo not drawn)
inactive: activity change, negative = inhibition [1] -1.66% | activity change, negative = inhibition [2] 6.84% | activity, negative = inhibition [3] 13.4% | Potency [4] > 20.6 µM

COc1ccc(OC)c(C(O)c2coc3ccc(O)c(CN4CCOCC4)c23)c1 (stereo not drawn)
inactive: activity change, negative = inhibition [1] 0.618% | activity change, negative = inhibition [2] -10.4% | activity, negative = inhibition [3] -5.12% | Potency [4] > 20.6 µM

CC1CN(c2oc(-c3ccccc3Cl)nc2C#N)CC(C)O1 (stereo not drawn)
inactive: activity change, negative = inhibition [1] 6.37% | activity change, negative = inhibition [2] -6.23% | activity, negative = inhibition [3] 9.86% | Potency [4] > 20.6 µM

Cc1nc2c(=O)n(C)c(=O)[nH]c2n1Cc1ccccc1
inactive: activity change, negative = inhibition [1] 10.3% | activity change, negative = inhibition [2] 14.6% | activity, negative = inhibition [3] -0.854% | Potency [4] > 20.6 µM
